About 520 (0.25%) of roughly 210,000 compounds were called active. No stated cut-off is given here; in the data, active means inhibition above about 50%; inactive means the rest. The full list was thinned out, with actives kept by preference.
tested on: Plasmodium falciparum apicoplast DNA polymerase (apPOL); assay: Pf-apPOL inhibitors, biochemical, fluorescence (AID 1794808); conditions: Recombinant Pf-apPOL, molecular beacon fluorescence, 1.5 h; at 10 µM; stronger effect = higher value

Structure (SMILES)	inhibition
COc1cc(OC)c(N2C(=O)NC3CC2(C)Oc2ccccc23)cc1Cl (stereo not given)	-6.1% (inactive)
CCCNc1cc(N2CCCC(CCC(=O)Nc3ccc4c(c3)OCCO4)C2)ncn1 (stereo not given)	-2.1% (inactive)
CCc1ccc(NC(=O)CCS(=O)(=O)c2ccc(Br)s2)cc1	-6.3% (inactive)
Cc1ccc(CC(=O)NC2CCN(c3cc(C)cc(C)c3)C2=O)cc1 (stereo not given)	-5.7% (inactive)
CC12CC3(C)CC(C)(C1)CC(C(=O)Nc1ccc(F)c(Cl)c1)(C2)C3	-2.2% (inactive)
O=C(NCCc1ccccc1)N1CCC(n2c(-c3ccoc3)nc3cccnc32)C1 (stereo not given)	-2% (inactive)
O=C(CCCC1=NS(=O)(=O)c2ccccc2N1)Nc1cccc(C(=O)O)c1	-7.1% (inactive)
CC(C)c1cccc(N2C=C(C#N)S(=O)(=O)c3c(F)cccc32)c1	-0.6% (inactive)
COc1ccc(CCNC(=O)C2CC(=O)N(c3ccc(F)c(Cl)c3)C2)cc1OC (stereo not given)	4.9% (inactive)
CCOc1nn(-c2nc(-c3ccccc3)cc(C(F)(F)F)n2)cc1[N+](=O)[O-]	1.6% (inactive)
COc1ccccc1OCCNC(=O)CSc1ccc(C(F)(F)F)cc1[N+](=O)[O-]	-0.4% (inactive)
COc1ccc(NC(=O)CCC2CCN(c3cc(NC4CC4)ncn3)CC2)cc1	0.2% (inactive)
CCc1c(C)c2ccc(OCC(C)C)cc2oc1=O	-2.3% (inactive)
O=Cc1ccc(OCc2cccc(F)c2)c(Cl)c1	1.2% (inactive)
CCN1C2=C(C(=O)CCC2)C(c2cc(Br)c(O)c(OC)c2)C2=C1CCCC2=O	1.1% (inactive)
O=C(Cn1nnc2ccccc21)NCCSCc1ccco1	9.1% (inactive)
Cc1cccc(NC(=O)CC2SC(=Nc3ccccc3)NC2=O)c1 (stereo not given)	2.1% (inactive)
O=C(NCCc1ccccc1)C1CCN(S(=O)(=O)c2ccc(Br)s2)CC1	-9% (inactive)
COc1ccc(CNC(=O)c2cncc(OC)c2)cc1	0.2% (inactive)
COc1ccc(C=C2Oc3c(ccc(O)c3CN3CCCCCC3)C2=O)cc1OC	-19.5% (inactive)
COc1cccc(-c2n[nH]c(C)c2NC(=O)C(C)C)c1	-6.9% (inactive)
O=C(C1CCCN(c2nnc3ccc(Cl)cn23)C1)N1CCN(C2CCCCC2)CC1 (stereo not given)	-2.9% (inactive)
Cc1nc(-c2ccccc2)sc1C(=O)ON=C(N)c1ccc([N+](=O)[O-])o1	11.5% (inactive)
CN1CCC(N2CCN(C(=O)C3CCc4sc(C(=O)N5CCCC5)cc4C3)CC2)CC1 (stereo not given)	-2.3% (inactive)

Structure (SMILES)	inhibition
COc1cc(/C=c2\sc3nc(-c4ccc(Cl)cc4)nn3c2=O)cc(OC)c1OC	3.7% (inactive)
COc1ccc(C2C=C(Nc3ccccc3)C(=O)N2c2ccccc2)c(OC)c1 (stereo not given)	65.6% (active)
O=C(c1ccc([N+](=O)[O-])cc1)N1CCN(c2cccc(Cl)c2)CC1	-2.7% (inactive)
N#CC(C#N)=C1SCN(c2cccc(Cl)c2)CS1	66.2% (active)
COc1ccccc1OCC(=O)N1CCCCC1CCN1CCCCCC1 (stereo not given)	-10.1% (inactive)
CCc1ccc(OCC(=O)Nc2cc(OC)c(Cl)cc2OC)cc1	-9.2% (inactive)
Nc1ccc2nc(SCC(=O)NC3CC3)sc2c1	6.4% (inactive)
CCN(CC)C(=O)C1CCCN(Cc2ccccc2OC)C1 (stereo not given)	-2.5% (inactive)
COc1ccc(C(O)=C2C(=O)C(=O)N(CCN3CCOCC3)C2c2ccccc2F)cc1OC (stereo not given)	-2.5% (inactive)
COc1ccc(Cl)cc1NC(=O)CN(c1ccccc1)S(=O)(=O)c1ccccc1[N+](=O)[O-]	-6.5% (inactive)
CCCCC(NC(C)=O)C(=O)O (stereo not given)	4.1% (inactive)
COCCNC(=O)NCCCc1ccc(N(C)C)cc1	-1.5% (inactive)
COc1cccc(NC(=O)c2cncc(-c3ccc(F)cc3)c2)c1	1.8% (inactive)
COc1ccc(NCN2C(=O)c3cc(Cl)c(Cl)cc3C2=O)cc1	7.8% (inactive)
O=C(NCC1COC2(CCCC2)O1)c1ccccc1[N+](=O)[O-] (stereo not given)	-1.9% (inactive)
CCn1cc(C2=CCN(S(=O)(=O)c3cccc(C)c3)CC2)c2cccnc21	-11% (inactive)
CCNC(=O)c1nsc2ccc(C)cc12	-1.8% (inactive)
CCn1c(C2CCN(S(=O)(=O)c3cc(OC)ccc3OC)C2)nc2cccnc21 (stereo not given)	-5.5% (inactive)
CCCOc1ccc(S(=O)(=O)NCC2CCN(S(=O)(=O)C3CC3)CC2)cc1C	-5.5% (inactive)
CC1(C(=O)O)NC(c2cc(Cl)ccc2O)C2C(=O)N(c3ccc(Cl)cc3)C(=O)C21 (stereo not given)	-9.1% (inactive)
Cc1cccc(S(=O)(=O)N2CCSC2c2ccccc2)c1 (stereo not given)	95.2% (active)
O=C(NCC(O)c1ccsc1)c1cccc2ccccc12 (stereo not given)	-3.1% (inactive)
CCOC(=O)N1CCc2nn(CC(=O)NC(C)CCc3ccccc3)c(=O)cc2C1 (stereo not given)	-4.2% (inactive)
COc1cccc2sc(=NC(=O)c3cccc(F)c3)n(C)c12	2.7% (inactive)

Structure (SMILES)	inhibition
Cc1cccc(NC(=O)c2cc3c(CO)cnc(C)c3oc2=Nc2ccc3c(c2)OCO3)c1	-0.2% (inactive)
CN1/C(=C/C(=O)c2ccc(I)cc2)Sc2ccccc21	-77.1% (inactive)
Cc1ccc(C)c(OCC(=O)Nc2ccccc2C(N)=O)c1	4.8% (inactive)
COc1cccc(/C=c2\sc3nc(=O)c(C)nn3c2=O)c1	1.4% (inactive)
Fc1ccc(-c2nc(-c3ccc(Cl)cc3)no2)cc1	-2.6% (inactive)
COc1ccc(CC2(C)OC(c3ccc(C(C)(C)C)cc3)=NN2C(C)=O)cc1 (stereo not given)	5.3% (inactive)
O=C(NCCCN1CCOCC1)c1cc2c(=O)oc3ccccc3c2s1	1.2% (inactive)
Cc1cc(Cl)ccc1NC(=O)CCc1ccccc1	52.8% (active)
O=C(CCc1ccccc1)NCC1COC2(CCCCC2)O1 (stereo not given)	90.3% (active)
O=C(c1ccccc1)c1ccc(OCCNC(=O)c2ccccc2Br)cc1	-3.3% (inactive)
O=C(c1cccc(-n2cnnn2)c1)N1CCN(c2ccc(-c3cccs3)nn2)CC1	-10.3% (inactive)
O=C(Nc1cccs1)N1CCN(c2ccc(-c3ccco3)nn2)CC1	64.3% (active)
CCC(=O)N1CCC(COc2ccccc2C(=O)N2CCCCC2)CC1	-0.7% (inactive)
C(=Nc1ccccc1-n1cccc1)c1cnc(-c2ccccc2)[nH]1	-2.2% (inactive)
CCN1C2=C(C(=O)CC(C)(C)C2)C(c2cc(Cl)c(O)c(OC)c2)C2=C1CC(C)(C)CC2=O	6.7% (inactive)
O=C(Nc1ccc(-c2nc3ccccc3[nH]2)cc1)c1cccc(F)c1	-15.5% (inactive)
Cc1cc(NC(=O)N2CC3CCCN3c3ccccc32)ccc1Br (stereo not given)	0.1% (inactive)
COc1ccc(C(C)=C2SC(=S)N(CCC(=O)O)C2=O)cc1	3.2% (inactive)
COc1ccc2nc(SCC(=O)NCc3cccs3)[nH]c2c1	-5.8% (inactive)
COc1cc(Cl)c(NC(=O)C2CCCN(c3nccc(C)n3)C2)c(OC)c1 (stereo not given)	2.3% (inactive)
O=C1CN(C(=O)c2c(F)cccc2F)C(c2ccccc2)c2cc(F)ccc2N1 (stereo not given)	-3.5% (inactive)
Cc1nc(-c2ccncc2)nc2c1CC(=O)N2C1CCCC1	-7.5% (inactive)
O=C(Nc1ncc(Cc2cccc(C(F)(F)F)c2)s1)c1ccc(-n2cnnn2)cc1	-2.3% (inactive)
COc1cccc(-c2cc3n(n2)CCCN(C(=O)Cc2ccsc2)C3)c1	-7.6% (inactive)

Structure (SMILES)	inhibition
Cc1c(Cl)ccc(NC(=O)C2CCCN2S(=O)(=O)c2ccccc2)c1Cl (stereo not given)	-7.1% (inactive)
O=C1CC(NCc2ccc3c(c2)OCO3)C(=O)N1c1ccc(OC(F)(F)F)cc1 (stereo not given)	0.2% (inactive)
O=C(CS(=O)(=O)CC(=O)c1ccccc1)c1ccccc1	-2.4% (inactive)
Cc1ccc2nc3c(nc2c1)C(=O)c1ccccc1C3=O	-3.7% (inactive)
Cc1ccc2c(c1)C(=O)CC(c1cc(Br)cc3c1OCOC3)O2 (stereo not given)	-13.6% (inactive)
O=C(c1cc(F)cc(F)c1)N1CCC(c2cnn(-c3cccc(F)c3)c2)CC1	-5.6% (inactive)
COCC(=O)N1CCCCC1c1nncn1CC1CC1 (stereo not given)	3.4% (inactive)
COc1ccc(/C=C2\N=C(c3cc(OC)c(OC)c(OC)c3)OC2=O)cc1	-0.6% (inactive)
O=C(Nc1ccc(Cl)cc1[N+](=O)[O-])c1ccc(Cl)cc1	-0.2% (inactive)
CN(C)c1ccc(/C=C(\C#N)c2ccc([N+](=O)[O-])cc2)cc1Br	-5.5% (inactive)
O=C(NC1CCCCC1)c1ccccc1NC(=O)C1COc2ccccc2O1 (stereo not given)	-3.8% (inactive)
O=C(c1ccncc1)N1CCCC(c2nc(-c3ccc(F)cc3)n[nH]2)C1 (stereo not given)	10% (inactive)
COc1ccc(C2=NOC(C(=O)NCCc3ccccc3)C2)cc1OC (stereo not given)	-10.3% (inactive)
O=C(Nc1ccncc1)c1ccc([N+](=O)[O-])cc1Cl	0.3% (inactive)
COc1ccc(C2=NOC(C(=O)N3CCCc4ccccc43)C2)cc1OC (stereo not given)	-3.1% (inactive)
COC(=O)c1cc(Nc2cc(F)ccc2F)c2ccccc2n1	-1.7% (inactive)
Cc1nc(N2CCC(C(N)=O)CC2)nc(NCc2ccco2)c1[N+](=O)[O-]	-9.6% (inactive)
COc1ccc(-c2cc(=O)n(CCNC(=O)Cn3cnc4ccccc4c3=O)cn2)cc1	-6.7% (inactive)
COc1ccc(/C=C2/C(=O)N(c3ccccc3)N=C2C)c(OC)c1	2.6% (inactive)
O=C(COc1ccc(F)cc1)Nc1nnc(C2CC(=O)N(c3ccccc3)C2)o1 (stereo not given)	4.1% (inactive)
COc1cc(OC)c(OC)cc1CN1CCCC1c1cc(C)on1 (stereo not given)	3.3% (inactive)
CCC1CCCCN1C(=O)CSc1nc2c(c(=O)n1C)SC(C)C2 (stereo not given)	-6.3% (inactive)
CC(C)CNS(=O)(=O)c1ccc2nc(NC(=O)c3ccco3)sc2c1	45.1% (inactive)

Reference: PubChem BioAssay AID1794808 (University of Kansas High Throughput Screening Laboratory, 2022)
